Results published in PubChem BioAssay (NCI).
The panel holds about 79,000 compounds, 15% with a hit somewhere; the sample as a whole holds those more often. Active and inactive are the calls of the source. Cut-off read from the data, not from the text of the source: active = growth inhibition above about 70%; inactive = the rest.

Key:
[1] = NCI Yeast Anticancer Drug Screen. Data for the rad50 strain (AID 155);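 note: 0% = growth of vehicle-only cultures of the same strain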; conditions: S. cerevisiae rad50 strain growth inhibition; at 50.0 µM; stronger effect = higher value
Outline: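 Genetically altered yeast (DNA repair pathway); compound treatment; growth inhibition vs vehicle ctrl.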

[2] = NCI Yeast Anticancer Drug Screen. Data for the mec2-1 strain (AID 157); conditions: S. cerevisiae mec2-1 strain, at 50.0 µM, stronger effect = higher value
Outline: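 Yeast mec2-1 mutant treated with compound. Readout: growth inhibition vs vehicle controls.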

[3] = NCI Yeast Anticancer Drug Screen. Data for the sgs1 mgt1 strain (AID 161);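 note: 0% = growth of cultures given vehicle only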; conditions: S. cerevisiae sgs1 mgt1 strain, at 50.0 µM, stronger effect = higher value
Outline: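 Test agents were incubated with a DNA-repair-mutant yeast strain. Growth was then read and compared against vehicle-treated controls.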

[4] = NCI Yeast Anticancer Drug Screen. Data for the cln2 rad14 strain (AID 165);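 note: 0% = growth equal to vehicle treated cultures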; conditions: S. cerevisiae cln2 rad14 strain, at 50.0 µM, stronger effect = higher value
Outline: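 cln2 rad14 yeast strain; compound exposure; growth inhibition read vs vehicle controls.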

[5] = NCI Yeast Anticancer Drug Screen. Data for the bub3 strain (AID 167); conditions: S. cerevisiae bub3 mutant strain, at 50.0 µM, stronger effect = higher value
Outline: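 Yeast carrying a defined mutation is treated with each compound, and growth is compared with that of vehicle-exposed cells to give inhibition.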

[6] = NCI Yeast Anticancer Drug Screen. Data for the mlh1 rad18 strain (AID 175); conditions: S. cerevisiae mlh1 rad18 strain growth inhibition; at 50.0 µM; stronger effect = higher value
Outline: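 Yeast w/ defined DNA-repair lesions; compound exposure; growth vs vehicle controls → % inhibition.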

Measured: growth inhibition

CC1=NN(c2ccccc2C)C(=O)C1
inactive: [1] 2.05% | [2] -27.8% | [3] -5.1% | [4] -2.6% | [5] -27.9% | [6] 8.1%

c1ccc(N=C2SC(=NC3CCCCC3)N(C3CCCCC3)C2=Nc2ccccc2)cc1
inactive: [1] 3.35% | [2] -18.9% | [3] -0.05% | [4] 9.1% | [5] -4.9% | [6] -29.3%

COc1ccc(/C(Cl)=C(\C=N/O)c2ccc(OC)c(OC)c2)cc1OC
inactive: [1] -8.45% | [2] 11.9% | [3] -0.7% | [4] 2.05% | [5] 8.15% | [6] -7.45%

CC1(C)OC[C@@H](O)[C@H](Br)CO1
inactive: [1] -14.7% | [2] -36% | [3] -20.9% | [4] -3.95% | [5] -32.9% | [6] -28.1%

Cc1ccnn1CCc1ccc(Cl)cc1Cl
inactive: [1] 18.1% | [2] 15.3% | [3] 34.1% | [4] 11.4% | [5] 29.5% | [6] -4.55%

Cc1ccc(-c2nc3scc(C)n3n2)cc1
inactive: [1] 0.85% | [2] 6.6% | [3] -4.5% | [4] -29% | [5] 7.65% | [6] 8.85%

O=C(Nc1nc(=S)[nH][nH]1)C(=O)C(C(=O)c1ccc2ccccc2c1)C1OC(=O)c2ccccc21 (stereo unspecified)
inactive: [1] 28.6% | [2] 23.3% | [3] -6.5% | [4] -14.3% | [5] 3.75% | [6] 28.8%

N#CCCCN1CCOCC1
inactive: [1] 0.8% | [2] -20.9% | [3] -7.9% | [4] 15.7% | [5] 0% | [6] 3.6%

c1ccc(C2=C(c3ccccc3)c3ccccc3C2)cc1
inactive: [1] 0.3% | [2] -7.3% | [3] 8.55% | [4] 0.35% | [5] -8.85% | [6] -9.35%

COC1=CC(=O)c2ccc3ccccc3c2C1=O
active: [1] 86.7% | [2] 90.4% | [3] 89.4% | [4] 88.8% | [5] 88.8% | [6] 86.5%

CN1CCC(O)(/C=C\C2(O)CCN(C)CC2)CC1
inactive: [1] -10.9% | [2] 21.7% | [3] 20.1% | [4] -3.95% | [5] 3.65% | [6] -22.1%

C[C@H]1CCCCC[C@@H]2CC(=O)CC2C(=O)CCC(=O)O1 (stereo partly specified)
inactive: [1] 17.6% | [2] -4.25% | [3] -10.6% | [4] 8.05% | [5] -8.85% | [6] 12.7%

CC(=O)NNc1nc(C)c(C(=O)NNC(=O)C(=O)Nc2ccc([N+](=O)[O-])cc2[N+](=O)[O-])s1
inactive: [1] 6.45% | [2] -5.65% | [3] -30.9% | [4] 32.9% | [5] 24.1% | [6] 14.8%

O=C(O)COc1cccc(O)c1
inactive: [1] -26.4% | [2] -24.2% | [3] -39.6% | [4] -13.1% | [5] -27.9% | [6] -20.1%

COc1ccc(-c2oc3cc(OC)c(OC)c(O)c3c(=O)c2OC)cc1
inactive: [1] 7.45% | [2] 0.25% | [3] 3.05% | [4] 9.05% | [5] 13.8% | [6] -56.5%

Cc1ccc(S(=O)(=O)OC2C(CI)OCOC(CI)C2OS(=O)(=O)c2ccc(C)cc2)cc1 (stereo unspecified)
inactive: [1] -1.05% | [2] -7.3% | [3] -6.3% | [4] -20.4% | [5] -21.6% | [6] -14.8%

O=C1N(c2ccccc2)C(=O)C2(SC=NN2Cc2ccccc2)N1c1ccccc1 (stereo unspecified)
inactive: [1] -7% | [2] 2% | [3] -18.6% | [4] 8.2% | [5] 11.8% | [6] 10.7%

CCCCCOC(=O)c1c(Cl)c(Cl)c(C(=O)OCCCCC)c(Cl)c1Cl
inactive: [1] -18.2% | [2] -39% | [3] 0.85% | [4] -6.85% | [5] -6.5% | [6] -9%

CC(=O)OCC1OC(OCC[N+](C)(C)C)C(OC(C)=O)C(OC(C)=O)C1OC(C)=O (stereo unspecified)
inactive: [1] -1.65% | [2] 14.9% | [3] -15.6% | [4] -2.4% | [5] -7.35% | [6] 15.3%

CC1(Nc2ccccc2)OC(=O)c2ccccc21 (stereo unspecified)
inactive: [1] -14.2% | [2] -13.7% | [3] -15.4% | [4] -8.85% | [5] -7.4% | [6] -0.85%

COc1cc2ccc(=O)oc2cc1O
inactive: [1] 14.6% | [2] 9.35% | [3] 9.05% | [4] 19.4% | [5] 16.4% | [6] 4.05%

CCCCCCCCCCCCCCCCCCOC(=O)c1cccnc1
inactive: [1] 23.1% | [2] 10.3% | [3] 15.8% | [4] 20.7% | [5] 23.8% | [6] 27.3%

C=CCNC(=O)CN(CC(=O)OC)C1CCCCC1N(CC(=O)OC)CC(=O)OC (stereo unspecified)
inactive: [1] -8.3% | [2] -6.6% | [3] -1.8% | [4] 6.75% | [5] 2% | [6] 1.75%

O=C(CCCC(=O)Nc1ccc2[nH]c3ccccc3c(=O)c2c1)Nc1ccc2[nH]c3ccccc3c(=O)c2c1
inactive: [1] 12.7% | [2] -8.6% | [3] -0.3% | [4] 20.9% | [5] -3.55% | [6] 2.95%

COc1nc(NC2OC(CO)C(O)C(O)C2O)c(Br)c(=O)n1C (stereo unspecified)
inactive: [1] 4.4% | [2] -1.15% | [3] -3.6% | [4] -4.1% | [5] 0.75% | [6] 23%

CC1(C)OCC(C(OC(=O)c2ccc([N+](=O)[O-])cc2)C(OC(=O)c2ccc([N+](=O)[O-])cc2)C2COC(C)(C)O2)O1 (stereo unspecified)
inactive: [1] 24.6% | [2] 4.25% | [3] -5.3% | [4] 41.2% | [5] 2.9% | [6] 20.4%

C[n+]1cccc2c(=O)c3ccccc3oc21
inactive: [1] 0.8% | [2] -14.5% | [3] -6.25% | [4] -17.9% | [5] 4.65% | [6] -20.2%

O=C(O)c1ccccc1/C=N/NC1=NCCCCN1
inactive: [1] -46.8% | [2] -23.4% | [3] -29.4% | [4] -9.65% | [5] -7.55% | [6] -33.1%

O=C(O)COc1ccc(/C=C2\SC(=S)NC2=O)cc1
inactive: [1] -3.9% | [2] -8.3% | [3] 1.6% | [4] -36.5% | [5] 18.9% | [6] -12.2%

Cc1cccc(C)c1NC(=O)C(=O)CC(=O)/C=C/c1ccccc1
inactive: [1] -14.5% | [2] -20.2% | [3] -30.6% | [4] 3.05% | [5] -23.1% | [6] -28.7%

CCC(c1ccc(C(C)=O)c(O)c1)C(CC)c1ccc(C(C)=O)c(O)c1 (stereo unspecified)
inactive: [1] 9.65% | [2] 9.75% | [3] 22.6% | [4] 8.7% | [5] 2.8% | [6] 30.4%

Nn1c(SSSSc2nnc(-c3ccccc3)n2N)nnc1-c1ccccc1
inactive: [1] -12.8% | [2] 3.85% | [3] -27.2% | [4] -19.7% | [5] 14.6% | [6] 4%

CNC(=O)NS(=O)(=O)c1cccc([N+](=O)[O-])c1
inactive: [1] -0.3% | [2] 5.35% | [3] -8.3% | [4] 1.9% | [5] -21.6% | [6] -17.3%

CC(C)OC(=O)N1CCCC1
inactive: [1] 12% | [2] 13.8% | [3] 6.05% | [4] -20% | [5] 13.9% | [6] -17.4%

NC(=O)N/N=C/C1CCc2ccccc2C1 (stereo unspecified)
inactive: [1] 6.45% | [2] -10.4% | [3] -12.3% | [4] -6.2% | [5] -1.4% | [6] 1.5%

CNC(=O)c1ccccc1N=NN(C)C
inactive: [1] -0.65% | [2] 19.4% | [3] 4.05% | [4] 13.7% | [5] 15.7% | [6] 40.5%

CC(C)=CCC1=C(O)[C@@](O)(CC=C(C)C)C(=O)C(C(=O)CC(C)C)=C1O
inactive: [1] 28.2% | [2] 7.95% | [3] 31.7% | [4] 26.4% | [5] 35.2% | [6] 29.6%

C=C(CO)[C@H]1Oc2ccc(C(C)=O)cc2[C@@H]1O
inactive: [1] -16.1% | [2] -10.1% | [3] -24.6% | [4] 6.85% | [5] -10.7% | [6] -12.5%

CCN(CC)c1ccc(N=C2C=CC(=O)C(C)=C2)c(C)c1
inactive: [1] -3.05% | [2] -14.6% | [3] -0.9% | [4] -23.4% | [5] 11.8% | [6] 3.05%

C[n+]1c(I)ccc2ccccc21
inactive: [1] 35% | [2] 36.5% | [3] 53.4% | [4] 15% | [5] 15.9% | [6] 36.3%

CN(C)c1ccc(/C=C/C=C/C(=O)c2ccccc2)cc1
inactive: [1] -5.35% | [2] 16.2% | [3] -0.1% | [4] 5.55% | [5] -13.8% | [6] -7.4%
